Results published in PMC6919601, “Identification of Plasmodium dipeptidyl aminopeptidase allosteric inhibitors by high throughput screening” (PLoS ONE, 2019).
The whole screen tested about 110,000 compounds, of which about 230 (0.21%) showed an effect of 50% or more. The full list was thinned out, with strong results kept by preference.

biological target: DPAP1 (Plasmodium falciparum, UniProt Q8IIJ9); assay: primary screen, percent inhibition; read by cleavage of a fluorogenic dipeptide substrate; higher = more effect of the substance; parameters: species or system P. falciparum D10 trophozoite lysates; single well
Sequence (Q8IIJ9 whole entry, looked up): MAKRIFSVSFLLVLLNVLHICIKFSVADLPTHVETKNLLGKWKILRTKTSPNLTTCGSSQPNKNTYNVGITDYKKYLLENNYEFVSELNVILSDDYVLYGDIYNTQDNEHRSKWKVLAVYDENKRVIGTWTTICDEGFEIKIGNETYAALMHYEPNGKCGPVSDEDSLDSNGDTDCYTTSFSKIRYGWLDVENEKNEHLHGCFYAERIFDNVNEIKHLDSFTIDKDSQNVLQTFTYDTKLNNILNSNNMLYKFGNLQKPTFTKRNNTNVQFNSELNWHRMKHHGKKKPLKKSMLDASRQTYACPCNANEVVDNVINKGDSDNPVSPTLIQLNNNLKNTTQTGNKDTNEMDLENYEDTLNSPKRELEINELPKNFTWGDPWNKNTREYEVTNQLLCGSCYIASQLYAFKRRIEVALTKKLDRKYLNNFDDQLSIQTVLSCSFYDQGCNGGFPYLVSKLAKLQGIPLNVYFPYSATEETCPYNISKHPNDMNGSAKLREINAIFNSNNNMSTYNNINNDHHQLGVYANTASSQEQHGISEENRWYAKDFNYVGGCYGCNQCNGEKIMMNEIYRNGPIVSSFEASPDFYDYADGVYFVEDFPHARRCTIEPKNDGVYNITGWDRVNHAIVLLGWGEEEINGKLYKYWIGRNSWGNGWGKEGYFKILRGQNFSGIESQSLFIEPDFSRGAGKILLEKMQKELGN
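Also: 30 min substrate incubation versus DMSO and 10 µM JCP410 controls.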

Compound	% Inhibition @ 10 uM [%]
CCn1c2ccccc2n2cc(-c3ccc4c(c3)OCO4)nc12	0.486
Cc1cc(Cl)ccc1N(CC(=O)Nc1ccc2c(c1)OCO2)S(=O)(=O)c1ccccc1	8.03
Cc1ccc2c(c1)-c1onc(C(=O)NCCN(C)C)c1CO2	-4.37
N#Cc1ccc(-c2cccnc2)nc1SCC(=O)O	-2.45
O=C(NCCc1c[nH]c2ccccc12)c1noc2c1COc1ccccc1-2	91.5
COc1cc(CN(C(=S)NCC(=O)NC2CCCC2)C2CCCC2)cc(OC)c1OC	1.27
COc1cc(C2C(C#N)=C(N)OC3=C2C(=O)CCC3)cc(OC)c1OC (stereo not drawn)	0.687
CCOC(=O)C1=C(CN2CCN(C(=O)OCC)CC2)NC(=O)NC1c1cccc(OC)c1OC (stereo not drawn)	2.12
CCOC(=O)c1sc(-c2ccccc2)nc1O	66.9
c1ccc2c(c1)CCN(c1ncnc3c1nnn3Cc1cccc3ccccc13)C2	-0.0678
CC1=C(C(=O)Nc2ccc(Br)cn2)C(c2ccccc2C)C2=C(O)CCCC2=N1 (stereo not drawn)	2.7
COc1ccc(C2=NN3C(C2)c2cc(Cl)ccc2OC3(C)C)cc1 (stereo not drawn)	50.9
CN(C)CC1CSCCC1(O)c1ccccc1 (stereo not drawn)	85.1
NC(=O)c1ccc(-n2nnnc2SCc2ccc(C(=O)O)cc2)cc1	3.05
Cc1ccc2nc(C)n3c4ccccc4c(NC(=O)c4ccccc4)c3c2c1	-6.87
CC(=O)c1c(C)nc(S)c(C#N)c1-c1ccccc1	39.2
COc1ccccc1CNC(=O)Nc1noc2c1COc1ccccc1-2	-0.539
Cc1ccc(N2C(=O)C3C4c5ccccc5C(C(C)O)(c5ccccc54)C3C2=O)cc1 (stereo not drawn)	53.4

Compound	% Inhibition @ 10 uM [%]
Cc1ccccc1-n1cc(-c2ccc3c(c2)OCO3)nc1S	83.7
COc1ccc(-c2cc(-c3ccccc3)nc3sc(C(N)=O)c(N)c23)cc1	76
CCCOc1ccc(C2C3=C(O)CC(C)(C)CC3=NC(C)=C2C(=O)Nc2ccccc2OC)cc1 (stereo not drawn)	-0.864
CCOC(=O)/C=C(\C)N1N=C2c3cc(OC)ccc3CCC2C1c1ccc(F)cc1 (stereo not drawn)	6.33
COc1cccc2c(O)c(C(=O)O)cnc12	0.51
Cc1ccc(C2C(C#N)=C(N)SC(N)=C2C#N)o1	47.9
CN1CCN(C(=O)c2ccc(Cn3c(SCc4ccccc4F)nc4ccncc43)cc2)CC1	-1.92
CCOC(=O)c1cc2c(=O)n3ccccc3nc2n(CCOC)/c1=N\C(=O)C(C)(C)C	-2.04
C1=C(c2ccc3c(c2)c2c4n3CCN(Cc3ccccc3)C4CCC2)C2CCN1CC2 (stereo not drawn)	70.5
CC(C)Oc1ccccc1/C=C1\SC(=N)N(c2nccs2)C1=O	50.1
CC(=O)c1c(S)nc(-c2ccccc2)nc1N1CCN(Cc2ccccc2)CC1	29.2
CC(C)CNCC(=O)Nc1sc2c(c1C(=O)Nc1ccc(Br)cc1)CCC2	-6.07
CCOC(=O)/C(C#N)=C/c1c(Oc2ccccc2OC)nc2ccccn2c1=O	-5.1
N#C/C(=C\c1c(Oc2ccccc2Cl)nc2ccccn2c1=O)c1nc2ccccc2[nH]1	-1.86
CCCC(=O)NCCc1nc2ccccc2n1CC(C)C	0.121
CC1CCN(S(=O)(=O)c2ccc(NC(=O)c3ccc(-c4ccccc4)cc3)cc2)CC1	2.13
CCc1c(C#N)c(SCC(=O)OC)nc2c1CCC2	4.16
CCc1c(C)sc(NC(=O)COc2ccc(F)cc2)c1C#N	0.777
